This is part of a sample that, as a whole, favours compounds with a hit. Of some 79,000 tested, about 15% had one in any assay. Activity calls are given as the source filed them. Cut-off read from the data, not from the text of the source: active = growth inhibition above about 70%; inactive = the rest.
Key:
[1] = NCI Yeast Anticancer Drug Screen. Data for the rad52 strain (AID 147);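 note: 0% = growth of vehicle-treated control cultures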; conditions: S. cerevisiae rad52 mutant growth inhibition, stronger effect = higher value
Procedure, shortened: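 The repair-mutant yeast strain was incubated with compounds, then growth was read and inhibition derived relative to vehicle.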

[2] = NCI Yeast Anticancer Drug Screen. Data for the wt1 strain (AID 149);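 note: 0% = growth of vehicle-treated wt1 cultures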; conditions: S. cerevisiae wt1 strain (SPY 50644) growth inhibition, stronger effect = higher value
Procedure, shortened: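 Readout: yeast growth inhibition, normalised to vehicle controls, in the wt1 strain exposed to test compounds.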

[3] = NCI Yeast Anticancer Drug Screen. Data for the rad50EPP+ strain (AID 151);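 note: 0% = growth of vehicle-treated control cultures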; conditions: S. cerevisiae rad50 mutant strain, stronger effect = higher value
Procedure, shortened: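 Vehicle-normalised growth inhibition; rad50EPP+ yeast strain, altered in DNA damage repair, compound-treated.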

[4] = NCI Yeast Anticancer Drug Screen. Data for the mgt1 strain (AID 153); conditions: S. cerevisiae mgt1 mutant growth inhibition, stronger effect = higher value
Procedure, shortened: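 Vehicle-normalized growth inhibition is determined in mgt1 yeast, a strain selected for a defined alteration in DNA repair or cell cycle control.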

[5] = NCI Yeast Anticancer Drug Screen. Data for the rad50 strain (AID 155);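 note: 0% = growth of vehicle-only cultures of the same strain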; conditions: S. cerevisiae rad50 strain growth inhibition, stronger effect = higher value
Procedure, shortened: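 Compounds were tested on a yeast strain with an engineered DNA damage repair alteration; the reported value is growth inhibition normalised to vehicle treatment.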

[6] = NCI Yeast Anticancer Drug Screen. Data for the mec2-1 strain (AID 157); conditions: S. cerevisiae mec2-1 strain, stronger effect = higher value
Procedure, shortened: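 Mutant yeast (mec2-1) grown with compound; growth inhibition relative to vehicle control reported.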

[7] = NCI Yeast Anticancer Drug Screen. Data for the rad14 strain (AID 159);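 note: 0% = growth of vehicle-treated control cultures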; conditions: S. cerevisiae rad14 strain growth inhibition, stronger effect = higher value
Procedure, shortened: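 Compound-treated yeast with a defined DNA-repair lesion; growth inhibition normalised to vehicle-treated cultures.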

[8] = NCI Yeast Anticancer Drug Screen. Data for the sgs1 mgt1 strain (AID 161);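 note: 0% = growth of cultures given vehicle only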; conditions: S. cerevisiae sgs1 mgt1 strain, stronger effect = higher value
Procedure, shortened: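 This yeast growth screen uses a strain with defined DNA-repair lesions; compound-treated growth is compared with vehicle-treated growth.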

[9] = NCI Yeast Anticancer Drug Screen. Data for the CLN2oe strain (AID 163);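 note: 0% = growth of vehicle-only control cultures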; conditions: S. cerevisiae CLN2oe strain, stronger effect = higher value
Procedure, shortened: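 Compounds are applied to yeast harbouring a defined cell-cycle control change; reduced growth compared with vehicle-treated controls gives the value.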

[10] = NCI Yeast Anticancer Drug Screen. Data for the cln2 rad14 strain (AID 165);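 note: 0% = growth equal to vehicle treated cultures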; conditions: S. cerevisiae cln2 rad14 strain, stronger effect = higher value
Procedure, shortened: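 Readout is yeast growth inhibition versus vehicle-treated controls, using a strain with cln2 and rad14 alterations exposed to compound.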

[11] = NCI Yeast Anticancer Drug Screen. Data for the bub3 strain (AID 167); conditions: S. cerevisiae bub3 mutant strain, stronger effect = higher value
Procedure, shortened: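 Growth of a checkpoint-deficient yeast mutant is measured after compound exposure. Values represent inhibition relative to vehicle.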

[12] = NCI Yeast Anticancer Drug Screen. Data for the wt2 strain (AID 169);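 note: 0% = growth of vehicle-treated yeast cultures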; conditions: S. cerevisiae wt2 strain growth inhibition, stronger effect = higher value
Procedure, shortened: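 Against vehicle-treated controls, the growth of yeast exposed to each compound was compared, and the inhibition was recorded.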

[13] = NCI Yeast Anticancer Drug Screen. Data for the mlh1 strain (AID 171);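 note: 0% = growth of vehicle-treated control cultures of the same strain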; conditions: S. cerevisiae mlh1 strain growth inhibition, stronger effect = higher value
Procedure, shortened: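 Measured: yeast growth. Reference: vehicle-treated controls. Organism: strain with a defined alteration affecting DNA damage repair or cell cycle control, treated with compound.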

[14] = NCI Yeast Anticancer Drug Screen. Data for the sgs1 strain (AID 173);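 note: 0% = growth of vehicle-only control cultures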; conditions: S. cerevisiae sgs1 mutant, stronger effect = higher value
Procedure, shortened: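 Each compound was added to cultures of the altered yeast strain. Growth was recorded, and inhibition was derived by comparison with vehicle controls.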

[15] = NCI Yeast Anticancer Drug Screen. Data for the rad18 strain (AID 177); conditions: S. cerevisiae rad18 mutant growth inhibition, stronger effect = higher value
Procedure, shortened: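 Vehicle-treated cultures served as the baseline for scoring compound-induced growth inhibition in DNA-repair-mutant yeast.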

[16] = NCI Yeast Anticancer Drug Screen. Data for the mlh1 rad18 strain (AID 175); conditions: S. cerevisiae mlh1 rad18 strain growth inhibition, stronger effect = higher value
Procedure, shortened: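 Genetically defined yeast (DNA repair-deficient) exposed to compounds; growth inhibition determined relative to vehicle.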

[17] = at 5.0 µM (retest, dose inferred, filed as 0.5)
[18] = at 50.0 µM (retest, dose inferred, filed as 5.0)

Measured: growth inhibition

COc1cc(C2c3cc4c(cc3OC(NNc3ccccc3)C2C)OCO4)cc(OC)c1OC (stereo not drawn)
active: [1]; at 33.0 µM 93% | [1]; at 100.0 µM 75% | [2]; at 33.0 µM 74% | [2]; at 100.0 µM 94% | [4]; at 33.0 µM 82% | [4]; at 100.0 µM 89% | [5]; at 33.0 µM 92% | [5]; [18] 96% | [5]; at 100.0 µM 73% | [6]; [18] 96% | [6]; at 100.0 µM 91% | [7]; at 100.0 µM 75% | [8]; [18] 97% | [9]; at 33.0 µM 89% | [9]; at 100.0 µM 79% | [10]; [18] 95% | [11]; at 11.0 µM 73% | [11]; at 33.0 µM 89% | [11]; [18] 94% | [11]; at 50.0 µM 88.2% | [11]; at 100.0 µM 83% | [12]; at 33.0 µM 96% | [12]; at 100.0 µM 90% | [14]; at 33.0 µM 88% | [14]; at 100.0 µM 94% | [15]; at 33.0 µM 94% | [15]; at 100.0 µM 84%
inactive: [1]; at 1.2 µM 36% | [1]; at 3.7 µM 44% | [1]; at 11.0 µM 59% | [2]; at 1.2 µM 16% | [2]; at 3.7 µM 9% | [2]; at 11.0 µM 19% | [3]; at 1.2 µM 39% | [3]; at 3.7 µM 42% | [3]; at 11.0 µM 48% | [3]; at 33.0 µM 47% | [3]; at 100.0 µM 67% | [4]; at 1.2 µM 13% | [4]; at 3.7 µM 23% | [4]; at 11.0 µM 26% | [5]; at 1.2 µM 23% | [5]; at 3.7 µM 33% | [5]; [17] 14% | [5]; at 11.0 µM 52% | [5]; at 50.0 µM 12.3% | [6]; at 1.2 µM 2% | [6]; at 3.7 µM 5% | [6]; [17] 10% | [6]; at 11.0 µM 16% | [6]; at 33.0 µM 63% | [6]; at 50.0 µM 40.5% | [7]; at 1.2 µM -2% | [7]; at 3.7 µM 1% | [7]; at 11.0 µM 29% | [7]; at 33.0 µM 52% | [8]; [17] -4% | [8]; at 50.0 µM 20.6% | [9]; at 1.2 µM 41% | [9]; at 3.7 µM 40% | [9]; at 11.0 µM 46% | [10]; [17] 17% | [10]; at 50.0 µM 53% | [11]; at 1.2 µM 7% | [11]; at 3.7 µM 20% | [11]; [17] 19% | [12]; at 1.2 µM -2% | [12]; at 3.7 µM -13% | [12]; at 11.0 µM 41% | [13]; at 1.2 µM 16% | [13]; at 3.7 µM 23% | [13]; at 11.0 µM 24% | [13]; at 33.0 µM 26% | [13]; at 100.0 µM 30% | [14]; at 1.2 µM 29% | [14]; at 3.7 µM 37% | [14]; at 11.0 µM 34% | [15]; at 1.2 µM 52% | [15]; at 3.7 µM 56% | [15]; at 11.0 µM 64%

N#CSc1ccc(S(N)(=O)=O)cc1
inactive: [1]; at 1.2 µM -51% | [1]; at 3.7 µM -48% | [1]; at 11.0 µM -51% | [1]; at 33.0 µM -1% | [1]; at 100.0 µM 64% | [2]; at 1.2 µM -43% | [2]; at 3.7 µM -50% | [2]; at 11.0 µM -31% | [2]; at 33.0 µM -9% | [2]; at 100.0 µM 53% | [3]; at 1.2 µM -67% | [3]; at 3.7 µM -50% | [3]; at 11.0 µM -91% | [3]; at 33.0 µM -86% | [3]; at 100.0 µM -14% | [4]; at 1.2 µM -81% | [4]; at 3.7 µM -91% | [4]; at 11.0 µM -44% | [4]; at 33.0 µM -62% | [4]; at 100.0 µM 46% | [5]; at 1.2 µM -55% | [5]; at 3.7 µM -39% | [5]; [17] 51% | [5]; at 11.0 µM -36% | [5]; at 33.0 µM 17% | [5]; at 50.0 µM 56.9% | [6]; at 1.2 µM -84% | [6]; at 3.7 µM -60% | [6]; [17] 51% | [6]; at 11.0 µM -37% | [6]; at 33.0 µM -2% | [6]; at 50.0 µM 47.6% | [6]; at 100.0 µM 63% | [7]; at 1.2 µM -36% | [7]; at 3.7 µM -43% | [7]; at 11.0 µM -51% | [7]; at 33.0 µM -30% | [7]; at 100.0 µM 3% | [8]; [17] 0% | [8]; at 50.0 µM 62.1% | [9]; at 1.2 µM -27% | [9]; at 3.7 µM -13% | [9]; at 11.0 µM 2% | [9]; at 33.0 µM 29% | [9]; at 100.0 µM 66% | [10]; [17] 64% | [10]; at 50.0 µM 41.4% | [11]; at 1.2 µM -23% | [11]; at 3.7 µM -37% | [11]; [17] 5% | [11]; at 11.0 µM -17% | [11]; at 33.0 µM 37% | [12]; at 1.2 µM -48% | [12]; at 3.7 µM -45% | [12]; at 11.0 µM -32% | [12]; at 33.0 µM -25% | [12]; at 100.0 µM 50% | [14]; at 1.2 µM -68% | [14]; at 3.7 µM -67% | [14]; at 11.0 µM -21% | [14]; at 33.0 µM 9% | [14]; at 100.0 µM 65% | [16]; [17] 40% | [16]; at 50.0 µM 59.1%
active: [5]; [18] 97% | [5]; at 100.0 µM 73% | [6]; [18] 95% | [8]; [18] 85% | [10]; [18] 82% | [11]; [18] 86% | [11]; at 50.0 µM 75.8% | [11]; at 100.0 µM 79% | [16]; [18] 98%
